According to PubChem BioAssay:
“And” between values parts separate entries of the source, which are not always exact repeats. Equal values may be shown once. Inconclusive results are not listed. For some assays here: Measured potencies and affinities stand elsewhere. The source made the active and inactive calls. Unless noted, how the calls were made is not given here.

Experiments:
[1] = antimalarial activity against Dd2 strain (AID 2302;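 active means growth inhibition above 50% at the single 2 µM test dose, taken to imply half-maximal potency below 2 µM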;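 further: 0% = DMSO untreated growth and 100% = chloroquine plus artemisinin killed control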); details: P. falciparum Dd2 in RBCs, LDH growth readout, 72 h; at 2 µM; stronger effect = higher value
[2] = human hepatoma cell viability loss – ATP luminescence, cytotoxicity control for P. falciparum antimalarial project, primary screen (AID 2303;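 active means inhibition above 50%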;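 further: 0% = DMSO wells and 100% = digitonin-killed cells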); details: HepG2 viability, 24-48 h, at 10 µM, stronger effect = higher value
[3] = target: L-lactate dehydrogenase (Plasmodium falciparum (isolate CDC / Honduras)) (UniProt Q27743); experiment: PfLDH activity inhibition – cell lysate, 3D7 strain, counter-screen for P. falciparum growth inhibition project (AID 2304);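 further: 0% = vehicle and 100% = reference inhibitor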; details: P. falciparum 3D7 crude extract, LDH APAD/NBT absorbance; at 2 µM; stronger effect = higher value
[4] = inhibition of 3D7 malaria parasite growth – strain 3D7 (AID 2306);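 further: 0% = DMSO wells and 100% = chloroquine plus artemisinin control wells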; details: P. falciparum 3D7 erythrocytic growth, LDH absorbance, 72 h; at 2 µM; stronger effect = higher value
[5] = target: Calcium-dependent protein kinase 1 (Plasmodium falciparum (isolate 3D7)) (UniProt P62344); experiment: PfCDPK1 kinase inhibitors, biochemical, TCAMS library (AID 1159585; cut-off not given, nearly all actives have IC50 up to about 0.98 µM;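 further: inhibitors leave more ATP so luminescence rises with inhibition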); details: recombinant PfCDPK1, Kinase-Glo ATP depletion luminescence
[6] = target: Plasmodium falciparum protein kinase 6 (PK6, PF3D7_1337100) (UniProt Q8IDW1); experiment: PfPK6 kinase inhibitors, biochemical, TCAMS library (AID 1159586); details: recombinant PfPK6, Kinase-Glo ATP depletion luminescence
[7] = target: Protein kinase 7 (PK7), Plasmodium falciparum 3D7 (PF3D7_0213400) (UniProt Q7YTF7); experiment: inhibition of Plasmodium PK7 catalytic activity – biochemical, TCAMS antimalarial set, Kinase-Glo luminescence (AID 1159587); details: recombinant PfPK7, Kinase-Glo ATP depletion luminescence
[8] = target: Calcium-dependent protein kinase 4 (Plasmodium falciparum (isolate 3D7)) (UniProt Q8IBS5); experiment: PfCDPK4 kinase inhibitors, biochemical, TCAMS library (AID 1159588; cut-off not given, nearly all actives have IC50 up to about 0.91 µM); details: recombinant PfCDPK4, Kinase-Glo ATP depletion luminescence
[9] = target: 6-phosphogluconate dehydrogenase, decarboxylating (Homo sapiens) (UniProt P52209); experiment: inhibition of human phosphogluconate dehydrogenase – biochemical, recombinant enzyme, NADPH absorbance, primary screen (AID 1159550;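 active means at least 20% inhibition of 6-phosphogluconate dehydrogenase activity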); details: recombinant 6PGD, NADPH absorbance 341 nm; at 10 µM; stronger effect = higher value
[10] = target: Mitogen-activated protein kinase 7 (Homo sapiens) (UniProt Q13164); experiment: Gal4-ERK5 driven luciferase induction – cell-based, HTS, primary screen (AID 1508626;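 active means luciferase signal above three times the same-plate solvent-only control wells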;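 further: luciferase driven by Gal4-ERK5 fusion binding five Gal4 sites before minimal TATA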); details: HeLa Gal4-ERK5 transactivation, 18 h, at 5 µM, stronger effect = higher value
[11] = compounds altering circadian rhythm period length – cell-based, LOPAC library, luminescence reporter (AID 2774); details: circadian reporter cells, at 7 µM, actives lie on both sides;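 further: values are relative to mean of DMSO wells on each plate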
[12] = blockers of polyQ-driven CASP3 activation – cell-based (AID 1583); details: polyglutamine-induced caspase-3 activation, cell assay; stronger effect = higher value;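 tested at 10 µM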
[13] = yeast 75Q aggregation reduction – 75Q-TubU reporter (AID 1593); details: Yeast 75Q polyglutamine aggregation reporter
[14] = restoration of touch response, mutant HTT neurons – whole organism, C. elegans mechanosensory neurons, N-terminal huntingtin (AID 1599); details: C. elegans polyQ-huntingtin mechanosensory neurons, stronger effect = higher value
[15] = blockers of cytochrome c efflux from mitochondria – biochemical, purified mitochondria (AID 1603); details: stronger effect = lower value;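 further: mouse liver mitochondria challenged with calcium chloride; signal normalized to the plate average as 100%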
[16] = polyglutamine aggregate formation blockers (AID 1604); details: polyglutamine-induced protein aggregation inhibition assay; stronger effect = higher value; tested at 2.5 µM
[17] = glutamate transport activators, MN-1 cells, MN-1 cell line (AID 1612); details: MN-1 motor neuron cells, stronger effect = higher value;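 further: tested at 1 µM final; 0% = mean of DMSO vehicle wells on each plate; positive means more glutamate uptake than control and negative means less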
[18] = GFP-Q80 aggregate reduction, neuronal-like cells, cell-based, NGF-treated PC12, GFPQ80 (AID 1614); details: PC12 NGF-treated GFP-polyQ80 inclusion reduction;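 further: lower means fewer inclusions and 0 means no inclusions at all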
[19] = 75Q-TubH aggregate inhibition, S. cerevisiae, yeast (AID 1616); details: S. cerevisiae 75Q-TubH polyglutamine aggregation suppression; stronger effect = higher value
[20] = target: ATP-dependent translocase ABCB1 (Homo sapiens) (UniProt P08183); experiment: P-glycoprotein substrate transport blockade – cell-based (AID 377; in the data active means fluorescence slope change above about 50%); details: MDR1-expressing cells, fluorescent substrate accumulation slope; stronger effect = higher value; concentration not given here
[21] = P. berghei load reduction in hepatocytes – cell-based, HepG2, luciferase luminescence, HepG2 viability, primary screen (AID 624349; in the data active means parasite load remaining mostly below about 12%, no sharp cut-off; inactive means mostly above about 10%;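 further: 100% = mean of DMSO negative control wells on the same plate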); details: P. berghei liver stage in HepG2, luciferase luminescence, concentration not given here; parasite load remaining: stronger effect = lower value; viability: measured here: HepG2 viability without parasites
[22] = viability loss with induced miR-34 in A549 – imaging, A549 dox-inducible miR-34, nuclei and caspase counts, primary screen (AID 1347080;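 active means compounds whose cell count with miR-34 switched on is under 0.7 times the count with it off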); details: A549 miR-34 inducible, Hoechst nuclei count, 48 h

Calcium-dependent protein kinase 4 (Plasmodium falciparum (isolate 3D7)), sequence (Q8IBS5 whole entry, looked up): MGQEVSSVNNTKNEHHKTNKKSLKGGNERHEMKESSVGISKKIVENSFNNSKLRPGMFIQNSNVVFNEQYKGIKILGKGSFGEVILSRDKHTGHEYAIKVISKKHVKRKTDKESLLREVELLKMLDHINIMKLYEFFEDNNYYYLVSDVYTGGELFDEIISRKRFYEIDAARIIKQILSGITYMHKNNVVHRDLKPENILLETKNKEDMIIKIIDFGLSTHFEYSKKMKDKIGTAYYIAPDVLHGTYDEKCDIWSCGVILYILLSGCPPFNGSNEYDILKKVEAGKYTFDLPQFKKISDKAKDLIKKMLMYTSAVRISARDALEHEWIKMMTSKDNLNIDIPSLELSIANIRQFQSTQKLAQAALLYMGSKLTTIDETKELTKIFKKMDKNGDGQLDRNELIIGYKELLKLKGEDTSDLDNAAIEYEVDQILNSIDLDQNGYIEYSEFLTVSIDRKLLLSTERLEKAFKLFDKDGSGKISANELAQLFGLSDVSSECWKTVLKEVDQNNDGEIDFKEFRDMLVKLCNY
6-phosphogluconate dehydrogenase, decarboxylating (Homo sapiens), sequence (P52209 whole entry, looked up, the tested form may be a part): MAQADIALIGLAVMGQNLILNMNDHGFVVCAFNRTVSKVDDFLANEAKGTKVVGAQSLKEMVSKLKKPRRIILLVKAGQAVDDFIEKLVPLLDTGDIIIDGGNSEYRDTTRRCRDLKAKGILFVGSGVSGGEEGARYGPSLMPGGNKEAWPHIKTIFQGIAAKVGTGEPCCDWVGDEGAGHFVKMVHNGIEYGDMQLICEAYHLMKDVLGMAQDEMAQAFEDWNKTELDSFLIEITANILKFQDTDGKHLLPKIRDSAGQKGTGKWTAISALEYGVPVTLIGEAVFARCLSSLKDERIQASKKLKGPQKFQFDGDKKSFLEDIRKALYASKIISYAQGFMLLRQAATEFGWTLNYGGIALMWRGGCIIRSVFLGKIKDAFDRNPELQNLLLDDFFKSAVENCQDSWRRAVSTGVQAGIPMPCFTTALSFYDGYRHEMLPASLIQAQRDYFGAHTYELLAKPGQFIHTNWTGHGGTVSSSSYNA
L-lactate dehydrogenase (Plasmodium falciparum (isolate CDC / Honduras)), sequence (Q27743 whole entry, looked up): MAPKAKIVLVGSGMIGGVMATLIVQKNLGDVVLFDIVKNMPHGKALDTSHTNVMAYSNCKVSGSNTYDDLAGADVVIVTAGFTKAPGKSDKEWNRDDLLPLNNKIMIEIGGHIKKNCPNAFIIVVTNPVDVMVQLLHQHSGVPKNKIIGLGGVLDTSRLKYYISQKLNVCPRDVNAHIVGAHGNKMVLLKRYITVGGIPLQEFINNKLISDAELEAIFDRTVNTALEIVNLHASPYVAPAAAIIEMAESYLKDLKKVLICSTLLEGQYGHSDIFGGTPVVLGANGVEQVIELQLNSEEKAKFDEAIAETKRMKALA
Mitogen-activated protein kinase 7 (Homo sapiens), sequence (Q13164 whole entry, looked up, the tested form may be a part): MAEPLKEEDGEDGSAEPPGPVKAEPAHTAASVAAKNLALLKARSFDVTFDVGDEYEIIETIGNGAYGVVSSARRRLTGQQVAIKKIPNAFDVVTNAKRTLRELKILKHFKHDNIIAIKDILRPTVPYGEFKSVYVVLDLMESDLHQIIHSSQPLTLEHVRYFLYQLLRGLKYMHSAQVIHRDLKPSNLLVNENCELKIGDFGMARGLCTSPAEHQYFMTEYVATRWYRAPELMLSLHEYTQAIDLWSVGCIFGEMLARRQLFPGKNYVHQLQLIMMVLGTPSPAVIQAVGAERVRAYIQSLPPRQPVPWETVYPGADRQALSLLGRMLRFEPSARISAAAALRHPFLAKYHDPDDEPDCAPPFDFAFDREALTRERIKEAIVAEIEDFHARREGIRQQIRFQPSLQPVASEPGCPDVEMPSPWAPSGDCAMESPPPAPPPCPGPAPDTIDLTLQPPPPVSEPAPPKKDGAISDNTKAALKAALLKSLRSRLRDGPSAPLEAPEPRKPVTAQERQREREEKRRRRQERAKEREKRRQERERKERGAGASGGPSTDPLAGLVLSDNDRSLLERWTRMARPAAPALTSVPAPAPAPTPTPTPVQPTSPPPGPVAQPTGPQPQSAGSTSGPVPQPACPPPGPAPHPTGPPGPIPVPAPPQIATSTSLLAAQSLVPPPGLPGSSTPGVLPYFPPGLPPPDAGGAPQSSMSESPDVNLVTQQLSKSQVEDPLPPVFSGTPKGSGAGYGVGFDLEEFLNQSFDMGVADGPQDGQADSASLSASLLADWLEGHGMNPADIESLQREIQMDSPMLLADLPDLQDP
Plasmodium falciparum protein kinase 6 (PK6, PF3D7_1337100), sequence (Q8IDW1 1-305): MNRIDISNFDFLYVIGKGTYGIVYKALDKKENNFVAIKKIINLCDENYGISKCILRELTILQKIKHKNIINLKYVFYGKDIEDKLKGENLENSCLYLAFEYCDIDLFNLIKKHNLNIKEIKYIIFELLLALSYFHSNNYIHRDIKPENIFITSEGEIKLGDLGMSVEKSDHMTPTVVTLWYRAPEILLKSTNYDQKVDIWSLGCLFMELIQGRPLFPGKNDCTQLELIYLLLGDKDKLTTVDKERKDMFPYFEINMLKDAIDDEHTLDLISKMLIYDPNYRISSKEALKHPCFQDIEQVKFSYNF
Calcium-dependent protein kinase 1 (Plasmodium falciparum (isolate 3D7)), sequence (P62344 whole entry, looked up): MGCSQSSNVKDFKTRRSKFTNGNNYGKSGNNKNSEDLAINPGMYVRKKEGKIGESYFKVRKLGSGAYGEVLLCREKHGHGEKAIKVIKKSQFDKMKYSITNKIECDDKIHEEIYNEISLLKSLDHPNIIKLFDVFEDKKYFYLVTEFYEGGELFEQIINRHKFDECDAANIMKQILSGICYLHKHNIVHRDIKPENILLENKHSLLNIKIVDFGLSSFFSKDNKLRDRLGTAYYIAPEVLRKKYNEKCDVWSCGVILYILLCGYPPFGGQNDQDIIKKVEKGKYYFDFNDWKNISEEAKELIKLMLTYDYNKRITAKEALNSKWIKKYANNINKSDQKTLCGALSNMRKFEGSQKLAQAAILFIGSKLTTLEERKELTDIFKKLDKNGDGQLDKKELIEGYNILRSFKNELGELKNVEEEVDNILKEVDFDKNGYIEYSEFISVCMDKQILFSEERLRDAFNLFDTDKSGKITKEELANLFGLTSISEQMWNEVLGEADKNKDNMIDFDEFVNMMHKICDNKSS
Protein kinase 7 (PK7), Plasmodium falciparum 3D7 (PF3D7_0213400), sequence (Q7YTF7 1-343): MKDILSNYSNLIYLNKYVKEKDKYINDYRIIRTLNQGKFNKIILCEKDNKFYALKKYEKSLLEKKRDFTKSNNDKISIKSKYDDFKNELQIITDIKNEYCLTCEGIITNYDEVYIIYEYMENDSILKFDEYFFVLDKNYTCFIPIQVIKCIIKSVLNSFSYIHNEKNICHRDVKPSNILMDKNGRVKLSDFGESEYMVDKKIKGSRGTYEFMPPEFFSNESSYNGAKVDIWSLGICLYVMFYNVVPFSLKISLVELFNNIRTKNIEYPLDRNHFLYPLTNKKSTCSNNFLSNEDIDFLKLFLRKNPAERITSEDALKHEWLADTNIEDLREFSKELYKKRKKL
ATP-dependent translocase ABCB1 (Homo sapiens), sequence (P08183 whole entry, looked up): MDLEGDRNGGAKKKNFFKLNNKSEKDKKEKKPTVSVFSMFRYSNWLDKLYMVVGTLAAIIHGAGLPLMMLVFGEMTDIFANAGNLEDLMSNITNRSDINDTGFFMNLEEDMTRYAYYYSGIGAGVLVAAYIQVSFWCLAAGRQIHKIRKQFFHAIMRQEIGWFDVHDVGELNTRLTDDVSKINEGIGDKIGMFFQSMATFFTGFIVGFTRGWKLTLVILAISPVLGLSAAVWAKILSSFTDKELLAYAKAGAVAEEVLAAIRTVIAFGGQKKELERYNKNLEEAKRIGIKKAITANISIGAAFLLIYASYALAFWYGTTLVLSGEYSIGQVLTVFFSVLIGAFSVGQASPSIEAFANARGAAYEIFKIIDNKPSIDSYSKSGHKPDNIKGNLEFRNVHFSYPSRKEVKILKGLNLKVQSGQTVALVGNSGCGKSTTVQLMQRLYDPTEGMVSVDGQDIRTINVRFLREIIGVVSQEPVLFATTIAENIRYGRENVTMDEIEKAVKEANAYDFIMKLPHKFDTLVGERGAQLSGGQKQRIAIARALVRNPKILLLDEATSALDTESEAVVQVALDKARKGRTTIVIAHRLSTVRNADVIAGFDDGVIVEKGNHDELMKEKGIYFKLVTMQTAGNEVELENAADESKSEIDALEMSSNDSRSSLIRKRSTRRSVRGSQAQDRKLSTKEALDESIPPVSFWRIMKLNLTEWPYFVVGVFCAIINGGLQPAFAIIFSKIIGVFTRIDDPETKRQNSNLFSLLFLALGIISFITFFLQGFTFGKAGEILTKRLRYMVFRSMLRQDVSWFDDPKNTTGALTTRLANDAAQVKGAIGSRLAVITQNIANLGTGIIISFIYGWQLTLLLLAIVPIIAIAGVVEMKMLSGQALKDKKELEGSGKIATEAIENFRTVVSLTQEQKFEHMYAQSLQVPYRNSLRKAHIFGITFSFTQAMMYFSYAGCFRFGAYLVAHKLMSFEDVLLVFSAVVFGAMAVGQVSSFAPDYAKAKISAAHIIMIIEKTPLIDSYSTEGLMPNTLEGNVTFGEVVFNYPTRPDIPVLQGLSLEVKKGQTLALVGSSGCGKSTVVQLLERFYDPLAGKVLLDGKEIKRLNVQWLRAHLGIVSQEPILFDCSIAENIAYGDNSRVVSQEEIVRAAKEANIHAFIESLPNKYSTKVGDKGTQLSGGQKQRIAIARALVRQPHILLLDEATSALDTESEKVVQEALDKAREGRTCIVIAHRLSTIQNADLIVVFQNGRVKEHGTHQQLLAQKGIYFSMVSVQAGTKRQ

SMILES: O=C(CSc1ccc(Cl)cc1)NC1CCC(CN2CCC(c3c[nH]c4ccccc34)CC2)CC1 (stereo unspecified)
- growth inhibition [1]: 21% (inactive)
- inhibition [2]: 41% (inactive)
- inhibition [3]: -3% (inactive)
- growth inhibition [4]: 95% (active)
- outcome [5]: inactive
- outcome [6]: inactive
- outcome [7]: inactive
- outcome [8]: inactive

SMILES: O=C(O)CNCP(=O)(O)O
- inhibition [9]: 3.86% (inactive)
- luciferase signal [10]: 40 AU (inactive)

SMILES: NNCc1cccc(O)c1
- period change [11]: -0.07 h (inactive)
- inhibition [9]: 15.8% (inactive)

SMILES: COC(=O)[C@]1(C)CC[C@]2(C)CC[C@]3(C)C4=CCc5c(cc(O)c(O)c5C)[C@]4(C)CC[C@@]3(C)[C@@H]2C1
- inhibition [9]: 5.04% (inactive)
- luciferase signal [10]: 20 AU (inactive)

SMILES: CC[C@H]1CN2CC[C@H]1C[C@H]2[C@H](O)c1cc(Cl)nc2ccc(OC)cc12
- growth inhibition [1]: 92% (active)
- inhibition [2]: 0% (inactive)
- inhibition [3]: 2% (inactive)
- growth inhibition [4]: 101% (active)
- outcome [5]: inactive
- outcome [6]: inactive
- outcome [7]: inactive
- outcome [8]: inactive

SMILES: CC(C)=CCC[C@]1(C)C=Cc2c(O)c3c(c(CC=C(C)C)c2O1)O[C@]12C(=C[C@@H]4C[C@H]1C(C)(C)O[C@@]2(C/C=C(/C)C(=O)O)C4=O)C3=O
- inhibition [9]: -17.6% (inactive)
- luciferase signal [10]: 72 AU (inactive)

SMILES: CO[C@H]1C[C@H](O[C@H]2CC[C@@]3(C)[C@H](CC[C@@H]4[C@@H]3CC[C@]3(C)[C@@H](C5=CC(=O)OC5)[C@@H](OC(C)=O)C[C@]43O)C2)O[C@@H](C)[C@@H]1O
- inhibition [9]: 5.8% (inactive)
- luciferase signal [10]: 32 AU (inactive)

SMILES: O=C1CCCC2C3CC(CN12)C1CCCCN1C3 (stereo unspecified)
- inhibition [9]: -2.75% (inactive)
- luciferase signal [10]: 60 AU (inactive)

SMILES: C/C=C(\C)C(=O)O[C@H]1C[C@@H](OC(C)=O)[C@@]2(C(=O)OC)CO[C@H]3[C@@H](O)[C@@](C)([C@]45O[C@@]4(C)[C@H]4C[C@@H]5O[C@@H]5OC=C[C@@]54O)[C@H]4[C@]1(CO[C@]4(O)C(=O)OC)[C@@H]32
- inhibition [9]: 3.41% (inactive)
- luciferase signal [10]: 12 AU (inactive)

SMILES: CC1CC(Cl)CCC1C(=O)OC(C)(C)C (stereo unspecified)
- inhibition [9]: -3.82% (inactive)
- luciferase signal [10]: 40 AU (inactive)

SMILES: COP(=S)(OC)SCn1nnc2ccccc2c1=O
- inhibition [9]: 1.29% (inactive)
- luciferase signal [10]: 64 AU (inactive)

SMILES: O=C(Nc1cc(C(F)(F)F)cc(C(F)(F)F)c1)N1CCC(CN2CCC(c3c[nH]c4ccccc34)CC2)CC1
- growth inhibition [1]: 99% (active)
- inhibition [2]: 42% (inactive)
- inhibition [3]: -1% (inactive)
- growth inhibition [4]: 100% (active)
- outcome [5]: inactive
- outcome [6]: inactive
- outcome [7]: inactive
- outcome [8]: inactive

SMILES: CC(C)CC(NC(=O)C(Cc1ccccc1)NC(=O)CNC(=O)CNC(=O)C(N)Cc1ccc(O)cc1)C(=O)O (stereo unspecified)
- inhibition [12]: -1.79%
- score [13]: 1.42
- rescue above control [14]: 3.43
- cytochrome c release ratio [15]: 0.97
- inhibition of aggregation [16]: 27.9%
- glutamate uptake change [17]: 12.5%
- inclusion score [18]: 2
- aggregation suppression score [19]: 1.27
- inhibition [9]: 11% (inactive)

SMILES: CC[C@H]1CN2CC[C@@H]1C[C@H]2[C@H](O)c1cc[n+]([O-])c2ccc(OC)cc12
- outcome [5]: inactive
- outcome [6]: inactive
- outcome [7]: inactive
- outcome [8]: inactive

SMILES: CC1(C)C(=O)C=C[C@@]2(C)C1=C(O)C(=O)[C@]1(C)[C@@H]2CC[C@@]2(C)[C@H](c3ccoc3)C[C@H]3O[C@]321
- inhibition [9]: 11.8% (inactive)
- luciferase signal [10]: 12 AU (inactive)

SMILES: CNC(=O)Oc1cccc2c1OC(C)(C)C2
- inhibition [9]: -14.7% (inactive)
- luciferase signal [10]: 44 AU (inactive)

SMILES: COc1cc2c(cc1O)C[C@H]1c3c(cc(O)c(OC)c3-2)CCN1C
- fluorescence slope change [20]: 14.6% (inactive)
- parasite load remaining [21]: 91.1% (inactive)
- viability [21]: 118%
- inhibition [9]: 3.02% (inactive)
- fold change ([22]; stronger effect = lower value, cell number ratio, induced over uninduced): 0.885 (inactive)
- fold change ([22]; measured here: relative caspase fold change +Dox/-Dox): 1.54
- cell count ([22]; measured here: total cells with miR-34 induction, stronger effect = lower value): 8000
- cell count ([22]; measured here: total cells without miR-34 induction): 9040
- luciferase signal [10]: 56 AU (inactive)

SMILES: COC(=O)COc1cc(Cl)c(Cl)cc1Cl
- inhibition [9]: -16.9% (inactive)
- luciferase signal [10]: 92 AU (inactive)

SMILES: CC[C@@H](C)C(=O)O[C@H]1[C@H](O)[C@H]2[C@@H](CN3C[C@@H](C)CC[C@H]3[C@@]2(C)O)[C@@H]2C[C@]34O[C@]5(O)[C@@H](OC(=O)[C@@](C)(O)CC)CC[C@@]3(C)[C@@H]5[C@@H](OC(C)=O)[C@@H](OC(C)=O)[C@H]4[C@@]21O
- inhibition [9]: -7.64% (inactive)
- luciferase signal [10]: 108 AU (inactive)

SMILES: CC(=O)[O-].CC(=O)[O-].[Cd+2]
- inhibition [9]: 6.37% (inactive)
- luciferase signal [10]: 740 AU (inactive)

SMILES: COC[C@]12CN(C=O)C3[C@@H]4C(OC)C1[C@]3(C1CC3(O)C(OC)C(O)C4(OC(C)=O)C1C3OC(=O)c1ccccc1)[C@@H](OC)C[C@H]2O (stereo partly specified)
- inhibition [9]: -2.18% (inactive)
- luciferase signal [10]: 148 AU (inactive)

SMILES: COc1ccc2[nH]cc(C3C[C@H]4CC[C@@H](C3)N4CCC3CCN(C(=O)/C=C/c4ccc(Cl)c(Cl)c4)CC3)c2c1 (stereo partly specified)
- growth inhibition [1]: 80% (active)
- inhibition [2]: 38% (inactive)
- inhibition [3]: 5% (inactive)
- growth inhibition [4]: 101% (active)
- outcome [5]: inactive
- outcome [6]: inactive
- outcome [7]: inactive
- outcome [8]: inactive

SMILES: CCC1CN2CCc3cc(OC)c(OC)cc3C2CC1CC1NCCc2c1[nH]c1ccc(O)cc21 (stereo unspecified)
- growth inhibition [1]: 100% (active)
- inhibition [2]: 45% (inactive)
- inhibition [3]: -7% (inactive)
- growth inhibition [4]: 99% (active)
- outcome [5]: inactive
- outcome [6]: inactive
- outcome [7]: inactive
- outcome [8]: inactive

SMILES: Cc1ccc(CC(C)NCC(O)c2cccc(C(F)(F)F)c2)c(C)c1 (stereo unspecified)
- growth inhibition [1]: 99% (active)
- inhibition [2]: 3% (inactive)
- inhibition [3]: -1% (inactive)
- growth inhibition [4]: 99% (active)
- outcome [5]: inactive
- outcome [6]: inactive
- outcome [7]: inactive
- outcome [8]: inactive

SMILES: O=C(C=Cc1ccc(F)c(Br)c1)NC1CCC(CN2CCC(c3c[nH]c4ccccc34)CC2)CC1 (stereo unspecified)
- growth inhibition [1]: 67% (active) and 50% (active)
- inhibition [2]: 39% (inactive) and 28% (inactive)
- inhibition [3]: 2% (inactive) and 5% (inactive)
- growth inhibition [4]: 103% (active) and 102% (active)
- outcome [5]: inactive
- outcome [6]: inactive
- outcome [7]: inactive
- outcome [8]: inactive

SMILES: COc1cccc(C(=O)C2CC2CN2CC=C(c3c(C)[nH]c4ccccc34)CC2)c1 (stereo unspecified)
- growth inhibition [1]: 87% (active)
- inhibition [2]: 13% (inactive)
- inhibition [3]: -8% (inactive)
- growth inhibition [4]: 92% (active)
- outcome [5]: inactive
- outcome [6]: inactive
- outcome [7]: inactive
- outcome [8]: inactive
